Results on 24 compounds are retold here after PubChem BioAssay.

For experiment [1], the target named is Nuclear receptor coactivator 1 (Homo sapiens) (UniProt Q15788). As to the kind of experiment: NCOA1 GAL4-fusion reporter inhibition – cell-based, luminescence, quadruplicate, confirmation (AID 588820;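 active = mean inhibition above 46.68%, the untreated control wells mean plus 3 SD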;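 note: 0% = DMSO wells and 100% = gossypol 36 µM treated wells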). To be noted: HEK293 GAL4-SRC1 luciferase reporter, at 3.6 µM, stronger effect = higher value.
Sequence of Nuclear receptor coactivator 1 (Homo sapiens) (Q15788 whole entry, looked up, the tested form may be a part): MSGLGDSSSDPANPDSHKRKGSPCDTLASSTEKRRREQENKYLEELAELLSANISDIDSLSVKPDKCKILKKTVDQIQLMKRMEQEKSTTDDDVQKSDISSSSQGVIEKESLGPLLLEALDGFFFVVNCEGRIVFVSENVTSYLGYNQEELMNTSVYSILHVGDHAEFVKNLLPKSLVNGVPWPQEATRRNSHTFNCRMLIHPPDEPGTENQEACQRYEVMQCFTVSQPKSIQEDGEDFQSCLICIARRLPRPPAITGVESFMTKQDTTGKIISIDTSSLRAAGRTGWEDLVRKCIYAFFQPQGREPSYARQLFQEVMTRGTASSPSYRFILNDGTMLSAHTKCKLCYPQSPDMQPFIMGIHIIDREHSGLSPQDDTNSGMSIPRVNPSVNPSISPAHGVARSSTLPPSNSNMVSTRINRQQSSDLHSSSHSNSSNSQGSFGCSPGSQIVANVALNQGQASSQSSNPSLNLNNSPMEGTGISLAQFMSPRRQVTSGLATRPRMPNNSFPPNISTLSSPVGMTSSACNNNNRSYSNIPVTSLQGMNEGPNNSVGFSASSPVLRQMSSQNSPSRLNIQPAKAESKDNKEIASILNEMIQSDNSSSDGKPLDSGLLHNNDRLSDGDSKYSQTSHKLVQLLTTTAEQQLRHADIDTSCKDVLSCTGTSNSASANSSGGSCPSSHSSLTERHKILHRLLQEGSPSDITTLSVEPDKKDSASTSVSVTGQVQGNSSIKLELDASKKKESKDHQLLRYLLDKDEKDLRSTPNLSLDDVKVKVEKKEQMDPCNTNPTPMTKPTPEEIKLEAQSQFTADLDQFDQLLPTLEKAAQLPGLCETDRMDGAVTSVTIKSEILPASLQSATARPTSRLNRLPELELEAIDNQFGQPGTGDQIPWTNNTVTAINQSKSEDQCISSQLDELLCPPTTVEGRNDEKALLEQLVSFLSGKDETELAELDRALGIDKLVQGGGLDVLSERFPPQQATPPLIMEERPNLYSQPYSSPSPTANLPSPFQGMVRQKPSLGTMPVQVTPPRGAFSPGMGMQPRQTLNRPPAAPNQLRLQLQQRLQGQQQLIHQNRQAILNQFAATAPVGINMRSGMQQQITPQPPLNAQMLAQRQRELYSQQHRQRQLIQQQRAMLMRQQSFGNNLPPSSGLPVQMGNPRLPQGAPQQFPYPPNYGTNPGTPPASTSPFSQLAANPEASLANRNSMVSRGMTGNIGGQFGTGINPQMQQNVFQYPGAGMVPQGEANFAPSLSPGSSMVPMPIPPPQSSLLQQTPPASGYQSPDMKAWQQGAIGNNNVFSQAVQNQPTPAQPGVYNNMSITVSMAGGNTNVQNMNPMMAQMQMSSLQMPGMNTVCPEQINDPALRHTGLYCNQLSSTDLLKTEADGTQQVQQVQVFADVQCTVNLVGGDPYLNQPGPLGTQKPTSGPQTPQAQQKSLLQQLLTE
Experiment [2] is described as follows: repression of VP16-driven luciferase reporter – cell-based, luminescence, high throughput, counter-screen for SRC1 inhibitor project (AID 588824; in the data active = inhibition above about 25%). To be noted: cell-based VP16 transactivation luciferase luminescence; at 3.6 µM; stronger effect = higher value. On the technique in general: A reporter such as luciferase makes a cellular process visible.
A short description of experiment [3]: StAR promoter reporter inhibitors, counter-screen for LRH-1 inverse agonist project, cell-based, luminescence, high throughput (AID 651611; in the data active = inhibition above about 28%). The note with it: StAR promoter luciferase reporter counterscreen, at 3.6 µM, stronger effect = higher value. (The purpose of a counterscreen is to sort out artefacts and off-target activity.)
In experiment [4] the target is Nuclear receptor subfamily 5 group A member 2 (Homo sapiens) (UniProt O00482). As to the kind of experiment: NR5A2 activity suppression in reporter cells – cell-based, luminescence, confirmation (AID 651613).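 Note: HEK293T cells co-transfected with LRH-1 and StAR promoter luciferase reporter; 0% = vehicle wells and 100% = parental cells lacking receptor.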 To be noted: cell-based LRH-1 luciferase reporter, inverse agonism; at 3.6 µM; stronger effect = higher value.
Sequence of Nuclear receptor subfamily 5 group A member 2 (Homo sapiens) (O00482 whole entry, looked up): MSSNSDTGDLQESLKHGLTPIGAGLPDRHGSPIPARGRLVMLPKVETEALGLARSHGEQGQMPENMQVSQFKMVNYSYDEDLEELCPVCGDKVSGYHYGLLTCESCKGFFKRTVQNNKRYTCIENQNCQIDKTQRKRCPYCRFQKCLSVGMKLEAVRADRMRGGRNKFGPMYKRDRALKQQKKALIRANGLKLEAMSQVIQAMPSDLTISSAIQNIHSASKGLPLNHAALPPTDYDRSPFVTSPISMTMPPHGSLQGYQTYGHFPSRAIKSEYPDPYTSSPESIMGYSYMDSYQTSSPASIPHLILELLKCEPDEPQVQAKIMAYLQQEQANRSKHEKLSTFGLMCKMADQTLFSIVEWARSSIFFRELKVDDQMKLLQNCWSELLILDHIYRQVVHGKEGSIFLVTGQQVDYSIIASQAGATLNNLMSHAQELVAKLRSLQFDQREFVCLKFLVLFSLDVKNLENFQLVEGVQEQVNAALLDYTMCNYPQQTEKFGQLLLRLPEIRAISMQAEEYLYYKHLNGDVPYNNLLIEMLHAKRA
The target in experiment [5] is Steroidogenic factor 1 (Homo sapiens) (UniProt Q13285). As to the kind of experiment: inverse agonism at SF1 nuclear receptor – cell-based, luminescence, high throughput, counter-screen for LRH-1 inverse agonist project (AID 651614; in the data active = inhibition above about 44%;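 note: cells cotransfected with StAR promoter reporter and SF1 expression vector; 0% = vehicle on cells with receptor and 100% = vehicle on cells lacking receptor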). The note with it: cell-based SF1 luciferase reporter, at 3.6 µM, stronger effect = higher value.
Sequence of Steroidogenic factor 1 (Homo sapiens) (Q13285 whole entry, looked up, the tested form may be a part): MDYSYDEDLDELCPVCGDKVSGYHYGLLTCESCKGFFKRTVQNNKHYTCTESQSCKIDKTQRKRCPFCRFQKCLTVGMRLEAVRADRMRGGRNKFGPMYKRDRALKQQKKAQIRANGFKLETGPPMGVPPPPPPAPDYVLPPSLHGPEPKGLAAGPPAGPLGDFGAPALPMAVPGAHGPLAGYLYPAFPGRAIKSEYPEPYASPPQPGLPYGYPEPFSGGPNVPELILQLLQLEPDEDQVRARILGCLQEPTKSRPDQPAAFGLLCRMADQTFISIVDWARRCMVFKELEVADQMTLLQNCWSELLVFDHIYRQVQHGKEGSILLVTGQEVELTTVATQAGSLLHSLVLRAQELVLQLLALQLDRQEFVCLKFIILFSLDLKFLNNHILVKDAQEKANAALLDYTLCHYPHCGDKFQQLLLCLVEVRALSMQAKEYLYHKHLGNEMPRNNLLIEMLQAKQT
Experiment [6] is described as follows: compounds suppressing VP16-driven luciferase signal – cell-based, luminescence, high throughput, counter-screen for LRH-1 inverse agonist project (AID 651615; in the data active = inhibition above about 33%). To be noted: Gal4-VP16 luciferase reporter cells, at 3.6 µM, stronger effect = higher value.
Experiment [7] relates to transactivating tegument protein VP16 (Human herpesvirus 1). As to the kind of experiment: compounds suppressing VP16-driven luciferase signal – cell-based, luminescence, single concentration, counter-screen for SRC2 inhibitor project (AID 652007; in the data active = inhibition above about 36%). The note with it: cell-based VP16 transactivation luciferase reporter, at 8.9 µM, stronger effect = higher value.
For experiment [8], the target named is Nuclear receptor coactivator 2 (Homo sapiens) (UniProt Q15596). As to the kind of experiment: inhibition of GAL4-SRC2 driven luciferase expression – cell-based, luminescence, HEK293, triplicate, confirmation (AID 652008;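 active = mean inhibition above 46.5%, the solvent-only control mean plus 3 SD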;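 note: 0% = DMSO-treated cells and 100% = Gossypol at 36 µM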). To be noted: HEK293 GAL4-SRC2 luciferase reporter, at 8.9 µM, stronger effect = higher value.
Sequence of Nuclear receptor coactivator 2 (Homo sapiens) (Q15596 whole entry, looked up, the tested form may be a part): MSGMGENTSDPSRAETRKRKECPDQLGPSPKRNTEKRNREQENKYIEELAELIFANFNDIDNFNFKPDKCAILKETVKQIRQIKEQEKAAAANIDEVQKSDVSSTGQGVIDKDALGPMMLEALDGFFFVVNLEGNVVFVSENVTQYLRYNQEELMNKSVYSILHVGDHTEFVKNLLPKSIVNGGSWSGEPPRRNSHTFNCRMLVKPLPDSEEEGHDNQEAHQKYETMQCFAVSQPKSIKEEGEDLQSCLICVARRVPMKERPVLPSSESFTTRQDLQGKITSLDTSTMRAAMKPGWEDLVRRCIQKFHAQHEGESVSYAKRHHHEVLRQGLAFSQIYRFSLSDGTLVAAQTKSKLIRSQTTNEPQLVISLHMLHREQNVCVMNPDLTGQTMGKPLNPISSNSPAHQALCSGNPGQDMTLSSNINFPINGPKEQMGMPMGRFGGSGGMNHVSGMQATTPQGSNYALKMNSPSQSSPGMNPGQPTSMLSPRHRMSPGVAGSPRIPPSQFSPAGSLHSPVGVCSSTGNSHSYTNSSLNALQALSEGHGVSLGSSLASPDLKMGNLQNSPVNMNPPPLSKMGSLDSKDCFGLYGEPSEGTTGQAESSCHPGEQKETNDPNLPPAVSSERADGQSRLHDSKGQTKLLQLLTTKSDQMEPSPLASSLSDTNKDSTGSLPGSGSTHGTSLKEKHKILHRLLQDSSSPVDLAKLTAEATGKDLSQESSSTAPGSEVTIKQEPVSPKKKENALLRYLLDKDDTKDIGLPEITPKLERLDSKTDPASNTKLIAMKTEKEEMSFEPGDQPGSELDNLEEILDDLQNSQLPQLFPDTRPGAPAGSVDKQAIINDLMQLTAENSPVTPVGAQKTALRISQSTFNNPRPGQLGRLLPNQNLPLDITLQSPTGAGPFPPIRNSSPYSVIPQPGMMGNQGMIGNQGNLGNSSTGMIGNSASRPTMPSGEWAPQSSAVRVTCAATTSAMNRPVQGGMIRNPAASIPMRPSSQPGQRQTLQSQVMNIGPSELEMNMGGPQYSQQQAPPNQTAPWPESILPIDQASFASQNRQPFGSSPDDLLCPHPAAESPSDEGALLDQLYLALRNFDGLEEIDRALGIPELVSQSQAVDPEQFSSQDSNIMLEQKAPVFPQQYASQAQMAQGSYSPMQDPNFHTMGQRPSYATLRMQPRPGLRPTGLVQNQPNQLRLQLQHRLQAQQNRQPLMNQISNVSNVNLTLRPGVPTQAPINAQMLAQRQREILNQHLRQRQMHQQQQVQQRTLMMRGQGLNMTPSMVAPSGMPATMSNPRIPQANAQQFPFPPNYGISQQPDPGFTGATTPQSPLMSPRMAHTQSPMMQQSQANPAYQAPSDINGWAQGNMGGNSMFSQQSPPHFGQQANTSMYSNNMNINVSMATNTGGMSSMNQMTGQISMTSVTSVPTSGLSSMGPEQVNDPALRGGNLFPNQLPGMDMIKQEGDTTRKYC
Experiment [9] deals with Receptor-interacting serine/threonine-protein kinase 2 (Homo sapiens) (UniProt O43353). As to the kind of experiment: inhibitors of RIPK2 association with NOD2 – fluorescence, CHO cells, BLA complementation, triplicate, confirmation (AID 624370;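 active = mean inhibition across replicates above a set limit taken from the earlier primary screen, cut at about 21% in these data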;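 note: 0% = DMSO-only wells and the high end = clavulanate BLA-blocked wells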). The note with it: CCF4 FRET, at 4.98 µM, stronger effect = higher value.
Sequence of Receptor-interacting serine/threonine-protein kinase 2 (Homo sapiens) (O43353 whole entry, looked up): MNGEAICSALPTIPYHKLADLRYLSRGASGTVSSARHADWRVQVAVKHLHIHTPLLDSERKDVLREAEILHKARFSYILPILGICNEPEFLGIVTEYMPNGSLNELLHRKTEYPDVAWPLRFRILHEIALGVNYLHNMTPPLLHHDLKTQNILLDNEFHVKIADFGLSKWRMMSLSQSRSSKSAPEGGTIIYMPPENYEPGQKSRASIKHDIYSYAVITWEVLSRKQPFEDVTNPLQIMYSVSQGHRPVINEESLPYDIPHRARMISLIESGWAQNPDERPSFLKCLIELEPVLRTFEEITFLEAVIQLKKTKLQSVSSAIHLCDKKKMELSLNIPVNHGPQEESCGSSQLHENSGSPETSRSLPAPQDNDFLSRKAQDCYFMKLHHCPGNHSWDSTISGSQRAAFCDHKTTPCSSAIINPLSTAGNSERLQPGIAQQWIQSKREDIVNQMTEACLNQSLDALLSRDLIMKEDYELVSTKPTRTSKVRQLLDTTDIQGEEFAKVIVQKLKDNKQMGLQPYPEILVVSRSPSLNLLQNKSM
Experiment [10] is described as follows: BLA reporter readout interference – cell-based, CHO-K1 CMV-bla, CCF4 FRET, fluorescence, artefact control for NOD2-RIPK2 interaction inhibitor project, confirmation (AID 624371;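 active = mean inhibition above the low-control mean inhibition plus three low-control SD, cut at about 11% in these data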;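 note: 0% = DMSO only wells and 100% = clavulanate high control wells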). The note with it: CCF4 FRET ratio, counterscreen, at 4.98 µM, stronger effect = higher value.

Molecules are shown by their SMILES. Values without a mark were called inactive. The list shows a part of the results. Active and inactive are the calls of the source. Cut-off read from the data, not from the text of the source, unless noted: active = inhibition above about 42%; inactive = the rest.

For orientation: inhibition means the change of the read-out against control, counted positive when it falls. `CCCCC(CC)COCCCN=Cc1c(O)[nH]c(=S)[nH]c1=O` (stereo not drawn): the results for the inhibition in experiment [1] and in experiment [2] were 29.9% and 17.5%, respectively.

`Cc1cc(S(=O)(=O)NC(C)C)ccc1OCC(=O)N1CCN(Cc2ccc3c(c2)OCO3)CC1`: the inhibition is 16.6% in experiment [3], 52.9% (active) in [4], 40% in experiment [5] and 19.5% in experiment [6].

Take `CC(=O)c1cn(Cc2ccccc2C#N)c2ccccc12`: the inhibition was 28.8% (active) in [3], 57.2% (active) in [4], 55.8% (active) in experiment [5] and 55.5% (active) in [6].

On to `COC(=O)C1=C(c2ccc(-c3ccccc3)c(F)c2)C[C@@H]2CC[C@H]1N2C(=O)N1CCOCC1`, for which the inhibition is 2.48% in experiment [1] and 25.3% in [2].

As for `CCN1CCN(c2cc(N3CCCC3)c([N+](=O)[O-])cc2F)CC1`, the inhibition is 1.38% in [3], 51.2% (active) in experiment [4], 46.4% (active) in experiment [5] and 15.6% in experiment [6].

As to `N#Cc1c(Br)n(C2OC(CO)C(O)C2O)c2ncnc(N)c12` (stereo not drawn), the inhibition in experiment [1] was 40.9%; in experiment [2], 29.9% (active); in [3] it was 61.8% (active); in experiment [4] it was 77.3% (active); in experiment [5], 63.2% (active); in [6], 48.6% (active). Further, the figures for the inhibition in experiment [7] and in [8] were -16.7% and 54.4% (active), respectively.

Consider `O=Cc1cn(Cc2cccc([N+](=O)[O-])c2)c2ccccc12`, for which the inhibition in experiment [1] is 39.9%; in experiment [2] it was 30.7% (active); in experiment [3], 65.6% (active); in experiment [4], 74.4% (active); in [5], 80.3% (active); in [6], 14.4%.

Turning to `N#CCCn1cc(C(=O)Nc2ccccc2Br)c(-c2ccc([N+](=O)[O-])cc2)n1`, the inhibition was 18.4% in [3], 61.5% (active) in [4], 51.6% (active) in experiment [5] and 1.09% in [6].

Regarding `CCN(CC)C(=O)COc1cc(C)cc2oc(=O)c3c(c12)CCCC3`, the inhibition is 7.68% in experiment [3], 63.6% (active) in experiment [4], 59% (active) in [5] and -18.9% in experiment [6].

As for `CCOC(=O)[C@]12Cc3ccc(C)cc3[C@H]1N(C1CCCCC1)C(=O)c1ccccc12`, the inhibition is 39.6% (active) in experiment [3], 98% (active) in experiment [4], 29.8% in experiment [5] and 84.1% (active) in [6].

Take `N#Cc1ccc(NC(=S)N2Cc3ccccc3-n3nncc3C2)cc1`: the inhibition was -5.3% in experiment [3], 56.4% (active) in [4], 47.5% (active) in [5] and 10.9% in [6].

Consider `OC1(c2ccc(F)cc2)CC2CCC(C1)N2Cc1nnnn1C1CCCC1` (stereo not drawn), for which the inhibition in experiment [3] is -7.67%; in experiment [4] it was 46.8% (active); in experiment [5], 50.3% (active); in [6], -0.39%.

For `O=c1[nH]c2ccccc2n1C1CCN(C(c2cccs2)c2nnnn2-c2ccc3c(c2)OCCO3)CC1` (stereo not drawn), the inhibition in [1] is -26.2%; in experiment [2] it was 25.5% (active).

With `C[C@@H]1O[C@@H](O[C@H]2C[C@@H](O)[C@]3(CO)[C@H]4[C@H](O)C[C@]5(C)[C@@H](C6COC(=O)C6)CC[C@]5(O)[C@@H]4CC[C@]3(O)C2)[C@H](O)[C@H](O)[C@H]1O` (stereo partly drawn), the inhibition in [3] was 92.4% (active); in experiment [4], 103% (active); in experiment [5], 87.3% (active); in [6] it was 66.4% (active).

On to `N#Cc1ccc2nc(-c3ccc(CN4CCC(n5c(=O)[nH]c6ccccc65)CC4)cc3)c(-c3ccccc3)nc2c1`, for which the inhibition in experiment [3] was 43.8% (active); in [4], 44% (active); in experiment [5], 43.2% (active); in experiment [6], 27.1%.

For `Cc1ccc(-n2nc(C)cc2NC(=O)COc2cc(C)cc3oc(=O)c4c(c23)CCC4)cc1`, the inhibition was 19.1% in experiment [3], 60.3% (active) in experiment [4], 61.2% (active) in [5] and -10.8% in [6].

On to `CCCCn1nnnc1C(CCc1ccccc1)N1CCC(n2c(=O)[nH]c3ccccc32)CC1` (stereo not drawn), for which the figures for the inhibition in experiment [1] and in experiment [2] were -23.9% and 7.75%, respectively.

Consider `CCOC(=O)[C@]12Cc3cc(C)ccc3[C@H]1N(C1CCCCC1)C(=O)c1ccccc12`, for which the inhibition in experiment [3] was 71.1% (active); in experiment [4], 102% (active); in experiment [5] it was 71.5% (active); in experiment [6], 88.4% (active).

Consider `COc1cccc2cc(-c3cc(=O)oc4ccc(OC(=O)N(C)C)cc34)oc12`, for which the inhibition is -17.6% in experiment [1] and -14.6% in experiment [2].

For the compound `Cc1cc(OC(=O)c2ccco2)c2c3c(c(=O)oc2c1)CCCC3`, the inhibition was 7.67% in experiment [3], 56% (active) in experiment [4], 47.2% (active) in [5] and 20.2% in [6].

As for `COc1cccc2c1C(=O)c1c(O)c3c(c(O)c1C2=O)CC(O)(C(C)=NO)CC3OC1CC(N)C(O)C(C)O1` (stereo not drawn), the inhibition in experiment [1] was -12.8%; in [2], 42.6% (active); in [4], 79.4% (active); in experiment [5], 62.3% (active).

For `CC(C)(C)c1ccc(CSc2cnn(C(C)(C)C)c(=O)c2Cl)cc1`, the inhibition in experiment [1] was -34.9%; in experiment [2], 44.7% (active); in [3], 28.1% (active); in experiment [4], 99.2% (active); in experiment [5] it was 63.8% (active); in experiment [6], 57.7% (active).

As for `COc1cc2c(cc1OC)C1C(=O)c3ccc4c(c3OC1CO2)CC(C(C)C)O4` (stereo not drawn), the inhibition was -30.2% in experiment [1]; 41.4% (active) in experiment [2]; 40.3% (active) in experiment [3]; 71.2% (active) in [4]; 73.1% (active) in experiment [5]; 65.5% (active) in [6].

As for `CCOC(=O)[C@]12Cc3ccccc3[C@H]1N(C1CCCCC1)C(=O)c1cc(OC)ccc12`, the inhibition in [9] is 61.3% (active); in experiment [10], 0.28%; in experiment [3], 55.3% (active); in experiment [4] it was 98% (active); in experiment [5], 58.9% (active); in experiment [6], 85.2% (active).
